Screening data (PubChem)
Shown are actives, neighbours in structure and some others; about 2.8% of the full set was active somewhere.
DRD3 antagonist: qHTS of D3 Dopamine Receptor Antagonist: qHTS; hit rate 2.5% among 360,000; D(3) dopamine receptor (Homo sapiens), P35462; AID 652054, 2013; D3R cells, DiscoveRx beta-arrestin luminescence, antagonist mode; stronger effect = lower value; max response, negative = inhibition, %; in the data active means max response below about -50%; inconclusive means no clear call, values can overlap the other calls
Target sequence (P35462 whole entry, looked up): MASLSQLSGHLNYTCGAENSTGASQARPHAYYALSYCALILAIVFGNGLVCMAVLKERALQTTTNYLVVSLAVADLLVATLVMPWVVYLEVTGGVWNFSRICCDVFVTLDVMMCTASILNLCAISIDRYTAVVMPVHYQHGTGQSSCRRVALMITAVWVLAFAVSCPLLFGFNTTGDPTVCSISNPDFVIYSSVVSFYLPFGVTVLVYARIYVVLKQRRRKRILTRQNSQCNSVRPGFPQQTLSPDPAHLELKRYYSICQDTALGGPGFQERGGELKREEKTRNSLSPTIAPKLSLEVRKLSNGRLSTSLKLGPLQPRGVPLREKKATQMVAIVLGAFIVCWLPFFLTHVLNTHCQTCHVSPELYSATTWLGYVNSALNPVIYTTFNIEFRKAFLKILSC
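Cells plated overnight at 1500 cells/well, then exposed to library compounds with dopamine controls for 90 minutes at 37 degrees C. DiscoveRx reagent added for 30–60 minutes at room temperature; luminescence read, quantitative HTS format.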
B2AR arrestin: qHTS assay of beta-arrestin-biased ligands of beta2-adrenergic receptor; Beta-2 adrenergic receptor (Homo sapiens), P07550; beta-arrestin recruitment to beta2AR, cell-based reporter; hit rate 0.02% among 330,000; Potency, µM (doses to about 46.1 µM), most hits filed as activators; active means well fitted activation curve with a large enough effect; inconclusive means small, poorly fitted or top-dose-only effect; further: nearly all actives have a fitted effect of over 65% in size
Giardia kill: Small Molecules that selectively kill Giardia lamblia: qHTS; Giardia lamblia trophozoite viability; activity change, % at 7.66 µM, hits read low; hit rate 0.15% among 340,000; AID 540267, 2011; in the data active means activity change below about -80%; inconclusive means between about -30% and that limit;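 further: parasites exposed to compound for two days anaerobically before the ATP read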
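Viability, read as ATP luminescence: trophozoites at 100 cells/well, compound added, 48 hrs anaerobic at 37 deg C, then 15-30 min room-temperature development before reading.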
D3 ag: qHTS of D3 Dopamine Receptor Agonist: qHTS; D3R DiscoveRx beta-arrestin cells, luminescence, 90 min; max activation, %; hit rate 0.58% among 410,000; AID 652048, 2013; in the data active means max activation above about 30%
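Agonist mode: compounds and dopamine controls were applied to plated cells for 90 min at 37 degrees C after an overnight attachment at 1500 cells/well. Luminescent read-out followed 30 - 60 minutes at room temperature with DiscoveRx detection reagent.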
Each line names hits and unclear results; the compound was inactive in the other large screens.

O=C(CCNC(=O)Cn1cnc2ccccc2c1=O)NCC1COc2ccccc2O1 (stereo unspecified)	DRD3 antagonist -58
Cc1ccc(C(C)C)c(OCCCCN2CCNCC2)c1	DRD3 antagonist inconclusive
CCCCNCCOCCOc1ccccc1-c1ccccc1	DRD3 antagonist -87
COc1ccccc1NCC(O)COc1ccc(C(C)(C)C)cc1 (stereo unspecified)	none
OC1(c2cccc(F)c2)CCN(Cc2ccncc2)CC1	DRD3 antagonist -78
COc1cc2c(cc1OC)CN(CC(O)c1ccccc1)CC2 (stereo unspecified)	none
COC(=O)c1c(-c2cccs2)csc1NC(=O)c1ccc(C(C)(C)C)cc1	none (no result: DRD3 antagonist, B2AR arrestin, Giardia kill)
COc1cc(NC(=O)CSc2nc3ccccc3cc2Cc2ccccc2)cc(OC)c1	none
O=C(Nc1nc2ccc(F)cc2s1)c1ccccn1	DRD3 antagonist -73
CCOC(=O)c1cccc(OCC(O)CNCCOc2ccccc2F)c1 (stereo unspecified)	DRD3 antagonist -55
CCC(C)(C)NC(=O)c1ccc2c(c1)N(CC(=O)NC1CCCC1)C(=O)C(C)(C)O2	DRD3 antagonist -62
O=C(NCCN1CCc2ccccc2C1)Nc1ccc(F)cc1	DRD3 antagonist -77, Giardia kill inconclusive
CC(OC(=O)CC1CCCC1)C(=O)Nc1ccc(Cl)cn1 (stereo unspecified)	DRD3 antagonist -54
CCOC(=O)C1(CCOc2ccccc2)CCN(Cc2ccc(NC(C)=O)cc2)CC1	none
CCN1CCN(CC(=O)N2N=C(c3cccs3)CC2c2ccc(OC)c(OC)c2)C(=O)C1=O (stereo unspecified)	none
C#CCOCCOCCOCCNc1nc(N2CCN(C(=O)CCCCCCCCCCNC(=O)[C@H]([C@@H](C)CC)n3cc(CCCCCN)nn3)CC2)nc(N2CCN(C(=O)CCCCCCCCCCNC(=O)[C@H]([C@@H](C)CC)n3cc(CCCCN=C(N)N)nn3)CC2)n1	none (no result: DRD3 antagonist, Giardia kill, D3 ag)
Cc1ccccc1S(=O)(=O)NC(=O)C1(C)CCN1C(=O)c1cccc2ccccc12 (stereo unspecified)	none (no result: B2AR arrestin, Giardia kill)
CCN(CC)c1ccc(NC(=O)c2cc3c(=O)n4cccc(C)c4nc3n2C)c(C)c1	none (no result: DRD3 antagonist, B2AR arrestin, Giardia kill)
CCOc1ccc(NC(=O)CSc2oc(-c3ccco3)nc2S(=O)(=O)c2ccccc2)cc1	none (no result: DRD3 antagonist, B2AR arrestin, Giardia kill)
Cc1ccc(Nc2nc(NCc3ccco3)nc3nccnc23)cc1C	none (no result: DRD3 antagonist, B2AR arrestin, D3 ag)
CCc1ccc(NCc2cc3ccc(OC)cc3n(CC(=O)Nc3ccccc3OC)c2=O)cc1	none (no result: DRD3 antagonist, B2AR arrestin, Giardia kill)
Cc1nc(-c2ccc(Cl)cc2)sc1C1(C)CC(c2ccccc2Br)=NO1 (stereo unspecified)	D3 ag 57 (no result: B2AR arrestin)
COc1ccccc1N1CCN(S(=O)(=O)c2cccs2)CC1	none
COc1cccc(C(=O)O[C@H]2[C@H](C)NS(=O)(=O)[C@H]3C[C@@H]4C=C[C@]23O4)c1	none
COc1cc(OC)c2ccc(=O)oc2c1C(CCN1CCN(c2ccccc2)CC1)c1ccc(N(C)C)cc1 (stereo unspecified)	DRD3 antagonist -114.9
Cc1ccc(NC(=O)/C(C#N)=C/c2cc(C)n(-c3ccc(F)cc3)c2C)cc1C	none (no result: DRD3 antagonist, B2AR arrestin, Giardia kill)
COc1ccc(NC(=O)COC(=O)c2cc(SC)ccc2Cl)c(OC)c1	D3 ag 32
O=C(NCCc1ccccc1)C1CCCN1C(=O)Nc1cccc(Cl)c1 (stereo unspecified)	DRD3 antagonist -73
COc1ccc(Cl)cc1C(=O)NNC(=S)NC(=O)c1cc(-c2ccc(Cl)cc2)nc2ccccc12	DRD3 antagonist -61
CC(C)COc1ccc(C(=O)N(Cc2ccco2)C2CCS(=O)(=O)C2)cc1 (stereo unspecified)	none
Nc1cccc([N+](=O)[O-])c1	none
Cc1ccc(C)c(OCCN2CCOCC2)c1	none
C=CCNC(=O)c1onc(CCl)c1C(=O)OC	D3 ag 65
CN(C)CCNc1ncnc2c1cnn2-c1ccc(Cl)cc1	DRD3 antagonist -64
CN(c1ccccc1)c1nc(C#N)nc(N2CCOCC2)n1	none (no result: DRD3 antagonist, B2AR arrestin, D3 ag)
O=C(N/N=C/c1cccc2nccnc12)c1ccccc1O	none
CC(C)n1nc(-c2cc3cc(O)ccc3[nH]2)c2c(N)ncnc21	none (no result: DRD3 antagonist, B2AR arrestin, Giardia kill)
COc1ccc(C(=S)N2CCN(C)CC2)cc1	DRD3 antagonist -74
COc1ccccc1CNC(=O)C(C)NS(=O)(=O)c1ccc(Br)cc1 (stereo unspecified)	DRD3 antagonist -68
CCc1noc(-c2ccc(NCc3ccccc3)c([N+](=O)[O-])c2)n1	none (no result: DRD3 antagonist, B2AR arrestin, Giardia kill)
CC1=C(C)/C(=N\OS(=O)(=O)c2ccc(C)cc2)C=CC1=O	DRD3 antagonist -104.1, B2AR arrestin inconclusive
CCSc1nc2sc3c(c2c(=O)[nH]1)CCCC3	none
CCOc1ccc(NC(=O)CCN2CCN(c3ccccc3OC)CC2)cc1	DRD3 antagonist -91
C=CCn1c(O)c(C2=c3ccccc3=NC2=O)c2ccccc21	DRD3 antagonist -65.2
O=C(Nc1c(Cl)cc([N+](=O)[O-])cc1Cl)c1cc(Cl)ccc1O	none (no result: DRD3 antagonist, B2AR arrestin, D3 ag)
O=C1C[C@H](c2ccc3ccccc3c2)N1S(=O)(=O)c1ccccc1[N+](=O)[O-]	none (no result: DRD3 antagonist, B2AR arrestin, D3 ag)
COc1ccc(C(=O)NCCSCc2ccccc2)cc1OC	DRD3 antagonist -51
CCOC(=O)C1CCN(Cc2cc(C(C)(C)C)c(O)c(C(C)(C)C)c2)CC1	DRD3 antagonist inconclusive
O=C(CS(=O)(=O)c1ccc(Cl)cc1)Nc1nc2ccc(Br)cc2s1	none (no result: DRD3 antagonist, B2AR arrestin, Giardia kill)
Cc1ccccc1Oc1ccc2c(c1)[C@@H]1C[C@H]3[C@@H](C(=O)N1CC2)[C@H](C)ON3C	D3 ag 31 (no result: B2AR arrestin)
CC1(C)CC(=O)C2=C(C1)Nc1ccccc1NC2c1ccccc1F (stereo unspecified)	none
CCOC(=O)C(=CNc1cc(C)ccc1C)C(=O)OCC	none
OC[C@@H]1[C@@H](c2ccccc2)C(c2ccc(F)cc2)=NN1c1ccccc1	D3 ag 38
O=S(=O)(c1ccc2c(c1)OCCO2)N1CCN(c2nc(-c3ccccc3)nc3ccccc23)CC1	none (no result: DRD3 antagonist, B2AR arrestin, D3 ag)
OC(CSc1ccccc1)CN1CCN(c2ccc(Cl)cc2)CC1 (stereo unspecified)	DRD3 antagonist -86 (no result: B2AR arrestin)
CCN1CCN(C(=O)c2ccc3c(c2)N(Cc2cccc(Cl)c2)C(=O)c2ccccc2S3=O)CC1 (stereo unspecified)	none (no result: DRD3 antagonist, B2AR arrestin, Giardia kill)
COc1ccc(C(O)(C(C)C)C(CN2CCOCC2)c2ccc(Cl)cc2)cc1 (stereo unspecified)	DRD3 antagonist -55
CCC1Nc2ncnc(N3CCN(c4ccccc4)CC3)c2N(Cc2ccc(Br)cc2)C1=O (stereo unspecified)	DRD3 antagonist active
CCc1ccc(NC(=S)NC2CC3CCCC(C2)N3Cc2cccs2)cc1 (stereo unspecified)	DRD3 antagonist -70.2
CC(Oc1ccccc1)C(=O)Nc1ccc(NC(=O)c2ccccc2)cc1 (stereo unspecified)	DRD3 antagonist inconclusive
CCN1CCN(c2sc(S(=O)(=O)CC)nc2S(=O)(=O)c2ccc(C)cc2)CC1	DRD3 antagonist -80 (no result: B2AR arrestin, Giardia kill)
COc1cc(C(=O)NC2CCN(Cc3ccccc3)CC2)cc(Cl)c1OC	DRD3 antagonist -99
O=C(/C=C/c1c(Cl)cccc1Cl)n1cccn1	DRD3 antagonist -74
O=C(NOCC1CC1)c1ccc(F)c(F)c1Nc1ccc(I)cc1Cl	none (no result: DRD3 antagonist, B2AR arrestin, Giardia kill)
